Source: PubChem BioAssay
For some of these results: Measured potencies and affinities stand elsewhere. Calls of active or inactive are those of the source. Unless noted, the rule behind the calls is not given here.

Legend:
[1] = antimalarial activity against Dd2 strain (AID 2302;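 active = growth inhibition above 50% at the single 2 µM test dose, taken to imply half-maximal potency below 2 µM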;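 note: 0% = DMSO untreated growth and 100% = chloroquine plus artemisinin killed control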); settings: P. falciparum Dd2 in RBCs, LDH growth readout, 72 h; at 2 µM; hits give high values
[2] = HepG2 cytotoxicity, primary screen, cytotoxicity control for P. falciparum antimalarial project, cell-based, ATP luminescence (AID 2303;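 active = inhibition above 50%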;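 note: 0% = DMSO wells and 100% = digitonin-killed cells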); settings: HepG2 viability, 24-48 h, at 10 µM, hits give high values
[3] = molecular target: L-lactate dehydrogenase (Plasmodium falciparum (isolate CDC / Honduras)) (UniProt Q27743); experiment: PfLDH activity inhibition – cell lysate, 3D7 strain, counter-screen for P. falciparum growth inhibition project (AID 2304);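 note: 0% = vehicle and 100% = reference inhibitor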; settings: P. falciparum 3D7 crude extract, LDH APAD/NBT absorbance; at 2 µM; hits give high values
Chain of L-lactate dehydrogenase (Plasmodium falciparum (isolate CDC / Honduras)) (Q27743 whole entry, looked up): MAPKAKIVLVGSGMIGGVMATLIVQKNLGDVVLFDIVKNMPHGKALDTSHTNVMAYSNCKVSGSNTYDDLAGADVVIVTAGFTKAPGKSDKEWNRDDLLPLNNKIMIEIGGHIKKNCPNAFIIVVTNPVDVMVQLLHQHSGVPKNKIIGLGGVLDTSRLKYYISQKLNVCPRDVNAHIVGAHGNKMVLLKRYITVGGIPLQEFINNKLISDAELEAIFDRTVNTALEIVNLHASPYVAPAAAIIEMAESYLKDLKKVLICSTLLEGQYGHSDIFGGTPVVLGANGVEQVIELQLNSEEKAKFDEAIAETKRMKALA

[4] = inhibition of 3D7 malaria parasite growth – strain 3D7 (AID 2306);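 note: 0% = DMSO wells and 100% = chloroquine plus artemisinin control wells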; settings: P. falciparum 3D7 erythrocytic growth, LDH absorbance, 72 h; at 2 µM; hits give high values
[5] = molecular target: Calcium-dependent protein kinase 1 (Plasmodium falciparum (isolate 3D7)) (UniProt P62344); experiment: PfCDPK1 kinase inhibitors, biochemical, TCAMS library (AID 1159585; cut-off not given, nearly all actives have IC50 up to about 0.98 µM;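 note: inhibitors leave more ATP so luminescence rises with inhibition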); settings: recombinant PfCDPK1, Kinase-Glo ATP depletion luminescence
Chain of Calcium-dependent protein kinase 1 (Plasmodium falciparum (isolate 3D7)) (P62344 whole entry, looked up): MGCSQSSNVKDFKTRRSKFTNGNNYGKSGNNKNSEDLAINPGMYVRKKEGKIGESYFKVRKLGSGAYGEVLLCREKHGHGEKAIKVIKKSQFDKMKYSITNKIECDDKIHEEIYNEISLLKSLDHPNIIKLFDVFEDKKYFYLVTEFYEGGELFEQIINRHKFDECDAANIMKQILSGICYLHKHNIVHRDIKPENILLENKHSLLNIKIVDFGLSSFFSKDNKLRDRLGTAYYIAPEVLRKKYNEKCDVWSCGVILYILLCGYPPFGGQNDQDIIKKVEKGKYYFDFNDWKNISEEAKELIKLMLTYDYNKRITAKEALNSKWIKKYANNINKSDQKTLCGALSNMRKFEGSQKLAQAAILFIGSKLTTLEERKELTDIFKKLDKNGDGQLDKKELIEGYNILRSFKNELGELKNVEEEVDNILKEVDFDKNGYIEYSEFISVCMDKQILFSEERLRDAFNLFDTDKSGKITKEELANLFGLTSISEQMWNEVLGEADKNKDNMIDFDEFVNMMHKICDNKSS

[6] = molecular target: Plasmodium falciparum protein kinase 6 (PK6, PF3D7_1337100) (UniProt Q8IDW1); experiment: PfPK6 kinase inhibitors, biochemical, TCAMS library (AID 1159586); settings: recombinant PfPK6, Kinase-Glo ATP depletion luminescence
Chain of Plasmodium falciparum protein kinase 6 (PK6, PF3D7_1337100) (Q8IDW1 1-305): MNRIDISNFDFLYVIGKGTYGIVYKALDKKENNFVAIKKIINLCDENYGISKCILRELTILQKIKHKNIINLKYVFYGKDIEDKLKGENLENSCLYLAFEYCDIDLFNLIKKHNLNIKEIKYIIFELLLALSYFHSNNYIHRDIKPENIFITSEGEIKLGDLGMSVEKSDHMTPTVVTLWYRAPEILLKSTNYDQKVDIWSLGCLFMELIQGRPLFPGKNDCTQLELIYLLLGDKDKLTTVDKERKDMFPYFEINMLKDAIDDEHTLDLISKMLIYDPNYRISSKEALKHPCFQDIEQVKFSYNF

[7] = molecular target: Protein kinase 7 (PK7), Plasmodium falciparum 3D7 (PF3D7_0213400) (UniProt Q7YTF7); experiment: inhibition of Plasmodium PK7 catalytic activity – biochemical, TCAMS antimalarial set, Kinase-Glo luminescence (AID 1159587); settings: recombinant PfPK7, Kinase-Glo ATP depletion luminescence
Chain of Protein kinase 7 (PK7), Plasmodium falciparum 3D7 (PF3D7_0213400) (Q7YTF7 1-343): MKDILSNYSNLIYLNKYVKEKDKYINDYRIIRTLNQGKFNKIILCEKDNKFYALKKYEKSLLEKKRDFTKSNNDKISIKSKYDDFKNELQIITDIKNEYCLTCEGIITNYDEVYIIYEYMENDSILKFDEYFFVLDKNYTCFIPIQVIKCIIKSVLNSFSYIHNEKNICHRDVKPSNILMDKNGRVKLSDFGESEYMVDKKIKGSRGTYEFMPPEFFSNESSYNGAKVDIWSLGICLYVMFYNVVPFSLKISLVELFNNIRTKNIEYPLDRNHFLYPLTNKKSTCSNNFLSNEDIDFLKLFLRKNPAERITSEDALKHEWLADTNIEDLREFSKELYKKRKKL

[8] = molecular target: Calcium-dependent protein kinase 4 (Plasmodium falciparum (isolate 3D7)) (UniProt Q8IBS5); experiment: PfCDPK4 kinase inhibitors, biochemical, TCAMS library (AID 1159588; cut-off not given, nearly all actives have IC50 up to about 0.91 µM); settings: recombinant PfCDPK4, Kinase-Glo ATP depletion luminescence
Chain of Calcium-dependent protein kinase 4 (Plasmodium falciparum (isolate 3D7)) (Q8IBS5 whole entry, looked up): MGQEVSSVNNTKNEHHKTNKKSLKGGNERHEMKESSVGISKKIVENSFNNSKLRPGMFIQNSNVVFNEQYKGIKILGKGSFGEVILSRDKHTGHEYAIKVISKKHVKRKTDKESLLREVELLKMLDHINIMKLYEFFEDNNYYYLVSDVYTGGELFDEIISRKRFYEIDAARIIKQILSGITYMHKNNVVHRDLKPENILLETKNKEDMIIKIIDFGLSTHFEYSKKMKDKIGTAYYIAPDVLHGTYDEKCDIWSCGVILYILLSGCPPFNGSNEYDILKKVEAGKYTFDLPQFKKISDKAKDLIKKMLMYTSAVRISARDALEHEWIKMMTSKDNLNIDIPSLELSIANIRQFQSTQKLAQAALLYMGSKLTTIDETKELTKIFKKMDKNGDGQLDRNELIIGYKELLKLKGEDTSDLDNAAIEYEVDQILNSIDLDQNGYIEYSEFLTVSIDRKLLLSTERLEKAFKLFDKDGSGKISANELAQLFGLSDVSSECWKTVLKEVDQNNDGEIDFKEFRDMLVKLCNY

c1cc(CN2CCCCC2)cc(OCCCNc2ccnc3ccccc23)c1
inactive: inhibition [2] 48% | inhibition [3] -1% | outcome [5] | outcome [6] | outcome [7] | outcome [8]
active: growth inhibition [1] 99% | growth inhibition [4] 100%

N#Cc1ccc2c(c1)CCN(CCC1CCC(NC(=O)/C=C/c3c[nH]c4ccc(F)cc34)CC1)CC2 (stereo not given)
inactive: inhibition [2] 18% | inhibition [3] 4% | outcome [5] | outcome [6] | outcome [7] | outcome [8]
active: growth inhibition [1] 83% | growth inhibition [4] 101%

O=C(NCCNc1ccnc2cc(Cl)ccc12)c1ccccc1F
active: growth inhibition [1] 98% | growth inhibition [4] 99%
inactive: inhibition [2] 30% | inhibition [3] 0% | outcome [5] | outcome [6] | outcome [7] | outcome [8]

Nc1nc(N)c2c(Oc3cccc4ccccc34)cccc2n1
active: growth inhibition [4] 96%
inactive: growth inhibition [1] 10% | inhibition [2] 42% | inhibition [3] 6% | outcome [5] | outcome [6] | outcome [7] | outcome [8]

CN(CCN)Cc1ccc(-c2ccc(-c3nc4ccc(C(F)(F)F)cc4[nH]3)s2)cc1
active: growth inhibition [1] 98% | growth inhibition [4] 98%
inactive: inhibition [2] 37% | inhibition [3] 2% | outcome [5] | outcome [6] | outcome [7] | outcome [8]

CN(C)CCOc1ccc2c(c1)CN(C)CC2c1ccccc1 (stereo not given)
active: growth inhibition [4] 91%
inactive: growth inhibition [1] -1% | inhibition [2] 15% | inhibition [3] -2% | outcome [5] | outcome [6] | outcome [7] | outcome [8]

FC(F)(F)c1ccc2nc(-c3cccc(-c4ccc(CNCCN5CCNCC5)cc4)c3)[nH]c2c1
active: growth inhibition [4] 96%
inactive: growth inhibition [1] 0% | inhibition [2] 17% | inhibition [3] 4% | outcome [5] | outcome [6] | outcome [7] | outcome [8]

COc1ccc2nc3cc(Cl)ccc3c(Nc3ccc(O)c(CNC(C)C)c3)c2c1
inactive: inhibition [2] 5% | inhibition [3] -1% | outcome [5] | outcome [6] | outcome [7] | outcome [8]
active: growth inhibition [1] 100% | growth inhibition [4] 102%

COc1ccc(CNC2CCN(C)CC2)cc1-c1ccc(S(=O)(=O)NC2CCC2)s1
inactive: inhibition [2] 32% | inhibition [3] 5% | outcome [5] | outcome [6] | outcome [7] | outcome [8]
active: growth inhibition [1] 94% | growth inhibition [4] 100%

CC[C@H](C)CNC(=O)c1ccnc(-c2ccc(CN3CCC(N4CCCC4)CC3)cc2)c1
active: growth inhibition [1] 84% | growth inhibition [4] 99%
inactive: inhibition [2] 13% | inhibition [3] -2% | outcome [5] | outcome [6] | outcome [7] | outcome [8]

Cc1c(Cl)cccc1NC(=S)NN=Cc1ccccn1
active: growth inhibition [1] 85% | inhibition [2] 58% | growth inhibition [4] 99%
inactive: inhibition [3] 5% | outcome [5] | outcome [6] | outcome [7] | outcome [8]

N#Cc1ccc(CN2CCC(Oc3ccc(NC(=O)c4cccs4)cc3)CC2)cc1
active: growth inhibition [1] 82% | growth inhibition [4] 83%
inactive: inhibition [2] 10% | inhibition [3] -3% | outcome [5] | outcome [6] | outcome [7] | outcome [8]

COc1ccc(NC(=O)[C@H](CC(C)C)Nc2cc(C)nc(Nc3ccccc3)n2)cc1
active: growth inhibition [1] 92% | growth inhibition [4] 101%
inactive: inhibition [2] 25% | inhibition [3] -1% | outcome [5] | outcome [6] | outcome [7] | outcome [8]

O=C(NCc1cccc(OC(F)(F)F)c1)c1cnc2c(c1)nc(-c1cnc(-c3ccccc3)[nH]1)n2CCc1cnc[nH]1
active: growth inhibition [4] 99%
inactive: growth inhibition [1] 47% | inhibition [2] 0% | inhibition [3] -10% | outcome [5] | outcome [6] | outcome [7] | outcome [8]

OC1(c2ccccc2)CCN(Cc2cccc(-c3c[nH]c4nc(NC5CCCC5)ncc34)c2)C1 (stereo not given)
inactive: growth inhibition [1] 31% | inhibition [2] 42% | inhibition [3] -1% | outcome [5] | outcome [6] | outcome [7] | outcome [8]
active: growth inhibition [4] 92%

COc1cccc(-c2nc3c(N4CCN(c5ccncc5)CC4)cccc3n2CC2CCCCCN2)n1 (stereo not given)
inactive: growth inhibition [1] 31% | inhibition [2] 12% | inhibition [3] 3% | outcome [5] | outcome [6] | outcome [7] | outcome [8]
active: growth inhibition [4] 91%

CCOC(=O)c1ccc(NC(=O)Nc2cccc(-c3ccc(-c4nc5ccc(F)cc5[nH]4)cc3)c2)cc1
active: growth inhibition [1] 97% | growth inhibition [4] 101%
inactive: inhibition [2] 40% | inhibition [3] 1% | outcome [5] | outcome [6] | outcome [7] | outcome [8]

O=C(NCC1CCN(Cc2ccsc2)C1)c1cc(-c2cccc(C(F)(F)F)c2)cs1 (stereo not given)
inactive: growth inhibition [1] 15% | inhibition [2] 37% | inhibition [3] -2% | outcome [5] | outcome [6] | outcome [7] | outcome [8]
active: growth inhibition [4] 98%

COc1ccc(Nc2nccc(N3CCC(NC(=O)Nc4cccc(OC)c4)C3)n2)cc1 (stereo not given)
active: growth inhibition [4] 99%
inactive: growth inhibition [1] 48% | inhibition [2] 23% | inhibition [3] -1% | outcome [5] | outcome [6] | outcome [7] | outcome [8]

Cc1[nH]cc(Br)c(=O)c1-c1ccc(Oc2ccc(OC(F)(F)F)cc2)cc1
active: growth inhibition [1] 92% | growth inhibition [4] 96%
inactive: inhibition [2] 22% | inhibition [3] -2% | outcome [5] | outcome [6] | outcome [7] | outcome [8]
